Laboratory results published in ChEMBL document CHEMBL4513216, “Probing the Open Global Health Chemical Diversity Library for Multistage-Active Starting Points for Next-Generation Antimalarials” (ACS Infect Dis, 2020).
In all, about 68,000 compounds went through this assay and about 2,700 (4%) showed an effect of 50% or more. The list comes from a sample in which strong results are over-represented; it also holds similar structures and randomly drawn compounds.

What follows are molecules tested on Plasmodium berghei (assay: Screen against P. berghei liver stage (PbLuc), transformed with Luciferase, at 2uM). Conditions: tested at 2 uM.
Assay type: functional, HepG2

SMILES | INHIBITION
Cc1ccccc1OCCCC(=O)N1CCCC(n2cncn2)C1 (stereo not drawn) | 39.54%
CC(CN1CCOCC1)NC(=O)N1CCCC1 (stereo not drawn) | 34.93%
Cn1cc(C(=O)OCC(N)=O)c(-c2ccc(F)cc2F)n1 | 19.59%
COCCC1(CO)CCCN(Cc2ccc(C(F)(F)F)nc2)C1 (stereo not drawn) | 26.66%
CCC(=O)N1CCc2nc(N3CCOCC3)nc(N(C)C)c2CC1 | 54.62%
COCc1cc(N2C[C@@H](C)[C@](O)(C3CC3)C2)ncn1 | 8.09%
Cc1ccccc1C(=O)N1CCC2(CCC(C(=O)NCC3CC3)O2)CC1 (stereo not drawn) | -28.91%
CCN1CCN(C)C(=O)C12CCN(Cc1cccc(C)c1)CC2 | 60.6%
CCCn1cc(-c2cc(-c3ccoc3)c(C#N)c(N)n2)c(C)n1 | 61.28%
Cc1cc(N2CCN(C3CCSCC3)CC2)n2nc(C)c(C)c2n1 | 39.51%
COc1ccc2nnc(CCC(=O)Nc3nc4c(s3)CCCCC4)n2n1 | 48.59%
CN(C)CCCC(=O)NC1CC(C)(C)Cc2nc(C(C)(C)C)ncc21 (stereo not drawn) | 35.56%
Cc1cccc(CC(=O)N2CCOCC2c2c(C)n[nH]c2C)c1 (stereo not drawn) | 37.57%
Cc1ccccc1C(=O)N1CCC2(CC1)CC(c1cnn(C)c1)CO2 (stereo not drawn) | 42.27%
FC(F)(F)CCc1ccnc(NCc2csc(N3CCOCC3)n2)n1 | -17.11%
O=C(Nc1cnn(CCN2CCOCC2)c1)c1cc(F)ccc1F | 53.03%
O=C(CN1CCN(c2ncnc3cccc(F)c23)CC1)N1CCCC1 | -11.35%
CC(=O)N(Cc1noc(C2CC2)n1)C1CCN(Cc2ccccn2)C1 (stereo not drawn) | -1.02%
O=C(Cc1c(F)cccc1F)N1CCN(CC(=O)N2CCCC2)CC1 | 57.95%
O=C(NCCNc1cnccn1)N1CCCC1 | -12.31%
O=c1c(NCc2ccco2)c(NCC(O)CN2CCOCC2)c1=O (stereo not drawn) | 53.33%
c1ccc(N2CCCC3(CCN(Cc4ccsc4)C3)C2)nc1 (stereo not drawn) | 33.14%
CC1(C)CN(CC(F)(F)F)CCN1CC(=O)NC1CC1 | 65.42%
CCc1cc(NC2CCN(CC(N)=O)CC2)nc(N2CCCCC2)n1 | -69.81%
CCNC(=O)N(C)C(c1ccccc1)c1ccccn1 (stereo not drawn) | -18.26%
COc1cccc(CC2CN(C3CCN(C(C)=O)CC3)CCO2)c1 (stereo not drawn) | 17.75%

SMILES | INHIBITION
CCN1CC(C(=O)NCc2noc(Cc3ccccc3)n2)CCC1=O (stereo not drawn) | -17.86%
O=c1cc(-c2cccnc2)nc(-c2ccc(CN3CC[C@H](O)C3)cc2)[nH]1 | 39.51%
CCCc1nc(CN(CC)C(=O)c2onc3ccccc23)no1 | -12.7%
CN(C)S(=O)(=O)N1CCC2(CCCN(Cc3ccc(F)cc3)C2=O)C1 (stereo not drawn) | -37.84%
Cc1cc(C(=O)N2CCCC(n3ccnc3C)C2)c(C)s1 (stereo not drawn) | -0.55%
CCCNC(=O)C(C)Oc1ccccc1 (stereo not drawn) | 64.08%
O=C(c1cnc(C2CC2)s1)N1CCCCC1Cn1cccn1 (stereo not drawn) | 21.31%
CN(C)CC1CSCCCN1C(=O)c1ccc(-n2cccc2)cc1 (stereo not drawn) | 15.49%
Cc1ccccc1C(CC(=O)NCc1nnc(N)s1)c1ccccc1 (stereo not drawn) | 9.13%
Cc1cccc(C2(O)CCN(C(=O)c3ccccn3)CC2)c1C | 14.59%
Cc1nc2c(c(NC3CC3)n1)CCN(C(=O)C1(C#N)CC1)CC2 | -5.44%
CCc1nnsc1C(=O)NC1CCN(c2ccccn2)CC1 | 11.97%
O=C1CO[C@@H]2CN(C3CCOCC3)C[C@H]2N1Cc1cccc(F)c1 | 2.98%
CC(C)C(C)NC(=O)CCN1C(=O)CCc2cc(F)ccc21 (stereo not drawn) | 31.16%
COCCN1CCC(CNC(=O)C2(c3cccc(C)c3)CC2)CC1 | 3.9%
CC(NC(=O)NCCCN1CCc2ccccc2C1)c1nncn1C (stereo not drawn) | 10.53%
CCOC(=O)CN(C)C1CCc2ccccc21 (stereo not drawn) | 44.71%
Cc1cc(CN2CCN(C(=O)CCCc3nc(C(C)C)no3)CC2)on1 | 26.06%
Cc1nc(CN2CCCC(NCc3sccc3C)C2)no1 (stereo not drawn) | 51.94%
CN(Cc1noc(C2CC2)n1)C1CCN(CCc2cnn(C)c2)C1 (stereo not drawn) | 64.87%
Cc1ccc(CC(=O)N2CCCC(c3cc(C(N)=O)[nH]n3)C2)cn1 (stereo not drawn) | 14.53%
CCCc1nc(C)cc(N2Cc3cnn(CCO)c3C2)n1 | -18.52%
CN(C)c1ncccc1CNC(=O)N1CCCC1c1ccsc1 (stereo not drawn) | 43.93%
CN(C)c1nc2c(c(=O)[nH]1)CCN(C(=O)c1cccc3nccnc13)C2 | -16.93%
O=C(c1cscn1)N1CCC2(CCN(Cc3nccs3)C2)CC1 | -14.66%
O=C(NCc1cc[nH]n1)NC1CCCN(c2ncccn2)C1 (stereo not drawn) | 12.8%

SMILES | INHIBITION
CC(C)CN1C(=O)CC[C@H]2CN(Cc3ncc[nH]3)CC[C@H]21 | 20.74%
CCN(CC)C(=O)c1ccc(Cl)c(NC(=O)c2cnc(C)cn2)c1 | 20.71%
COCCN1CCC2(CCN(c3ncccn3)CC2)C1=O | 0.2%
Cc1ccc(NC(=O)c2ccc(=O)n(CC(=O)Nc3nccs3)n2)cc1 | -20.78%
CC(C)(C)CC(=O)N1CC[C@@H]2[C@H](CC1)N(S(C)(=O)=O)CCS2(=O)=O | -16.93%
COCC(=O)N1CCC2(CC1)COCCN2Cc1ccc(F)cc1 | -5.65%
O=C(NC1CCCC1)O[C@H]1COCCN(c2nc3ccccc3s2)C1 | 51.26%
COc1nn(C)cc1C(=O)NCC(OC)c1ccccc1C (stereo not drawn) | 24.09%
CC(=O)N1CC(=O)N(c2cnn(C)c2)CC12CCN(CC1CC1)C2 (stereo not drawn) | -7.82%
C[C@@H]1CN(Cc2nc(C(N)=O)no2)CC[C@@]1(O)C1CCOCC1 | 26.14%
CN(Cc1ncnn1C)C(=O)CCCn1ccc2cc(Cl)ccc21 | 57.23%
Cc1ccc(Nc2nccc(C3CN(CC(N)=O)C3)n2)nc1 | 9.79%
CC(C)Oc1ccc(CSc2nnc(CN3CCCC3=O)o2)cc1 | 0.63%
Cc1c(C(=O)N2CCC2(C)C)nnn1-c1cccc2cccnc12 | 9.78%
Cc1noc(C)c1CN(C)C(=O)Cn1c(=O)n(C)c2ccccc21 | -43.5%
CCCc1cnc(C)nc1NCCc1nc(C)cc(=O)[nH]1 | 20.14%
Cc1nnc(SC2CCN(c3sccc3C#N)C2=O)[nH]1 (stereo not drawn) | 6%
O=C([C@H]1CC[C@@H]2[C@@H](CCN2Cc2nccs2)O1)N1CCCCO1 | 23.93%
O=C1N(Cc2ccc(F)c(F)c2)CCCC1(O)CNCc1cccnc1 (stereo not drawn) | -0.06%
CCN1CCN(c2ccc(CNC(=O)c3ccc(Cl)o3)cn2)CC1 | 66.93%
N#Cc1ccccc1CN1C[C@H]2CC[C@@H](C1)N(CC1CCC1)C2=O | -39.43%
Cc1ccc(C(=O)NC2CCN(C(=O)Nc3ccccn3)CC2)o1 | 20.11%
CCOc1ncccc1C(=O)N1CCC(Nc2ccc(C)nn2)CC1 | -23.94%
CC(C)c1nnc2n1CCN(C(=O)c1cccc(C(F)(F)F)c1)C2 | 15.31%
Cc1cn2c(n1)CCC(NC(=O)CCOc1cccc(F)c1)C2 (stereo not drawn) | -34.22%
CCCc1nnc(NCc2ccc(OC)c(C#N)c2)o1 | 48.21%

SMILES | INHIBITION
COCCOC1CCN(C(C(=O)O)c2c(Cl)cccc2OC)CC1 (stereo not drawn) | -17.86%
COc1cnc(CSc2nnc(C)s2)cc1OCC(=O)NC1CCCC1 | -8.85%
CC(C)c1noc(CCCC(=O)N2CCN(Cc3cccnc3)CC2)n1 | 26.06%
Cc1ccc(CN(C)C(=O)Cn2nc(-c3ccc(F)cc3)oc2=O)cc1 | 5.28%
CC(C)Oc1ccc(C(=O)N2CCCC2c2cnn(C)c2)cn1 (stereo not drawn) | 15.13%
Cn1cc(C(=O)NCc2cn3c(n2)CN(Cc2ccccn2)CC3)cn1 | 53.98%
Cc1cc(CN2CCc3nn(C)c(=O)cc3C2)no1 | 22.34%
CCN1CC(C(=O)NCc2ccccc2-n2cccn2)CC1=O (stereo not drawn) | 24.91%
COCC(=O)N1C[C@H]2CCCC(OCc3cccnc3)[C@H]2C1 (stereo partly drawn) | -34.83%
Cn1ccnc1CN1CCCC(CCCc2ccccn2)(C(N)=O)C1 (stereo not drawn) | -11.32%
C=C(C)CN1CCN(Cc2nccn2C)C(C)C1 (stereo not drawn) | 36.95%
CCN(CCn1cccn1)Cc1nc(-c2cccs2)oc1C | -9.1%
Cc1ccc(-c2cc(CNC(=O)N3CCC(N(C)C)CC3)on2)cc1 | 23.24%
O=C(Nc1cccnc1-n1cc(Cl)cn1)C1CC1 | -43.89%
CNC(=O)Cc1ccc(NC(=O)NCc2nc(C)sc2C)cc1 | 45.82%
CC(C)OCCN(Cc1cccc(O)c1)C1CCC(O)CC1 (stereo not drawn) | 11.78%
CC(=O)N1CC[C@H]2OCC[C@@]2(C(=O)NCCc2ccccn2)C1 | 7.55%
Cc1nc(N)cc(N2CCCC(COc3cccc(F)c3)C2)n1 (stereo not drawn) | 59.8%
CCCc1n[nH]c(C2CN(Cc3nnc(C4CC4)n3C)CCO2)n1 (stereo not drawn) | 30.05%
O=C(Cn1cc(C(=O)O)ccc1=O)Nc1ccc(F)cc1Cl | -5.95%
CCc1ncc2c(n1)CN(C(C)C(=O)N1CCOCC1)CC2 (stereo not drawn) | 1.42%
COCCNC(=O)C1CN(Cc2ccncc2)Cc2ccnn2C1 (stereo not drawn) | -15.71%
CCn1nccc1CNC(=O)CCC1CCCC1 | 59.21%
COc1cccc(-c2cccc(CN3C[C@H]4CC[C@@H](C3)N(C)C4=O)c2)c1 | 56.49%
Cc1cc(C)n(CC2CN(CC(=O)NCc3ccccn3)CCO2)n1 (stereo not drawn) | -12.05%
